eIF4E 4G PPI = inhibitors of eIF4E and eIF4G interaction in translation initiation. TR-FRET eIF4E-eIF4GI(517-606) binding, 2 h. inhibition, % at 21.7 µM. 220,000 compounds, 0.37% hits. AID 782;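 active = inhibition above about 30%, limit read from the data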;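 also: 0% = full FRET control wells and 100% = background wells lacking eIF4GI fragment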
L929 necroptosis = L929 zVAD cell death inhibition; L929 zVAD necroptosis rescue, ATP luminescence, 24 h; with zVAD 60 µM; viability rescue, % at 10 µM; 220,000 compounds, 0.38% hits;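 active = activation, scaled between plate controls, above about 75%, limit read from the data; inactive = activation under that limit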;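 also: 0% = zVAD with DMSO and 100% = DMSO alone without zVAD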
EBV gp42 block = EBV gp42 inhibition; Q1HVG2; Fluorescence polarization binding assay, mP read-out; inhibition, % (tested at 21.74 µM); 220,000 compounds, 0.42% hits; AID 1085; in the data active = inhibition above about 50%
Target sequence (Q1HVG2 whole entry, looked up): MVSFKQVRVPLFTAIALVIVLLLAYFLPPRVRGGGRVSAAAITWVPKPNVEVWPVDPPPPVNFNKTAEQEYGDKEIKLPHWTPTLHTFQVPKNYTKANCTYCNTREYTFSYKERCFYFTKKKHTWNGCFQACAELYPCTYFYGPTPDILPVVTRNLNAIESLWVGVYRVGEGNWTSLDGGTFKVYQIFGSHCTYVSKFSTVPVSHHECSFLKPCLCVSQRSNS
TNF necrop inh = blocks TNF-alpha induced death of Jurkat FADD-/- cells; Jurkat FADD-/- TNF necroptosis rescue, ATP luminescence, 24 h; 0 = TNF only, 100 = no-TNF cells; activation (protection from cell death), % at 10 µM; 220,000 compounds, 0.068% hits; AID 463075;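 active = activation, meaning protection from cell death, of at least 50% relative to plate controls; inactive = activation below 50%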;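 also: necroptosis triggered by 40 ng/mL TNF-alpha added together with compound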
zVAD necrop conf = confirmed blocker of zVAD induced death in L929 cells; shares compounds with L929 necroptosis; L929 zVAD-induced necroptosis rescue, ATP luminescence, 24 h; activation (protection from necroptosis), % at 10 µM; 760 compounds, 16% hits;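 active = mean protection from necroptosis of at least 50% over duplicate tests; inactive = mean protection below 50%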;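 also: 0% = cells with zVAD alone and 100% = vehicle cells without zVAD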
Active calls of the source: *; nt = no result given. Only some compounds are listed: those with a hit (about 1.2% of all), similar ones and a draw of the others.

SMILES	eIF4E 4G PPI	L929 necroptosis	EBV gp42 block	TNF necrop inh	zVAD necrop conf
CC(=O)Nc1ccc(C(=O)CSc2ncn(-c3ccccc3)n2)cc1	7.2	79.5*	-2.9	-5.0	0.9
CCC(=O)n1nc(-c2cccnc2)nc1NCc1cccs1	1.5	72.6	-3.9	1.0	nt
CCC(C)c1ccc(OCC(=O)Nc2ccc3[nH]c(=O)[nH]c3c2)cc1 (stereo unspecified)	6.5	77.9*	-8.3	1.8	40.2
CC(C)OCCCNC(=O)c1cc2c(=O)n(C)c3ccccc3c2n1C	-5.2	9.5	-18.6	0.1	nt
Cc1ccc(S(=O)(=O)N2CCCCC2)cc1NC(=O)c1ccccn1	-5.6	-0.4	-0.5	2.0	nt
COc1ccc(/C=N/Nc2ncc(Br)cn2)c(OC)c1	3.9	84.8*	-10.3	19.6	0.7
CCOc1ccc(-c2c(=O)n(OCc3ccc([N+](=O)[O-])cc3)c3ccccc3[n+]2[O-])cc1	-8.0	-0.5	-7.1	-1.0	nt
c1ccc(-c2csc3ncnc(NCc4ccccn4)c23)cc1	-1.9	78.3*	2.6	-11.2	3.9
CCN(CC)S(=O)(=O)c1cccc(-n2c(O)c(C=Nc3ccccc3C(=O)O)c3ccccc3c2=O)c1	-3.3	0.3	0.4	-13.8	nt
Cc1cc(/C=N/Nc2ccc([N+](=O)[O-])cn2)c(C)n1-c1ccccc1	-27.1	0.1	-17.3	0.4	nt
O=C(NC12CC3CC(CC(C3)C1)C2)c1ccc(-c2ccc(Br)cc2)o1	0.0	80.2*	-15.3	3.3	35.0
Cc1cccc2c(=O)cc(C)n(CC(N)=O)c12	-2.2	1.1	-5.3	1.4	nt
Oc1ccccc1N=Cc1c(O)ccc2ccccc12	0.9	83.6*	-68.9	-5.5	12.5
O=c1cc(-c2ccccc2)oc2ccc(O)cc12	-6.2	73.0	-9.4	-2.7	nt
ClC1=C(Cl)C(Cl)=C(Cl)C1=C/C=C/c1ccccc1	3.7	112.2*	-7.8	-28.6	3.4
COc1ccccc1CNC(=O)c1cn(C)c2ccc(S(=O)(=O)N3CCCC3)cc2c1=O	10.0	1.6	-8.7	1.3	nt
Cc1ccc(C(=O)Nc2cccc(C(F)(F)F)c2)cc1Nc1ccccn1	-2.5	79.2*	-7.2	2.9	65.1*
Nc1ncnc2oc(-c3ccco3)c(-c3ccco3)c12	10.5	79.1*	44.6	-9.3	36.4
CCOC(=O)C1(Cc2cccc(F)c2)CCN(C(=O)Cn2cnnn2)CC1	-8.7	-0.3	-5.4	1.3	nt
O=C(Nc1ccc(N2CCOCC2)cc1)c1cc2c(s1)CCCCC2	3.5	75.3*	-9.6	2.7	4.6
CC1(C)CC(=O)C=C(NCc2ccccc2)C1	-10.7	0.1	-14.2	3.0	nt
NNC(=O)c1ncoc1-c1ccc(Cl)cc1	-4.1	-0.4	-8.5	-3.1	nt
Cc1ccnc(NC(=O)Nc2ccc(Br)cc2Cl)c1	-0.8	83.1*	0.1	0.2	1.4
CCSc1ccccc1C(=O)Nc1ccc(S(=O)(=O)NC(C)=O)cc1	1.2	-1.7	-2.6	-0.2	nt
Clc1ccc(N=c2ssnc2Cl)nc1	9.0	0.3	-20.1	-9.4	nt
SMILES	eIF4E 4G PPI	L929 necroptosis	EBV gp42 block	TNF necrop inh	zVAD necrop conf
COc1ccc(/C=C/C(=O)OCC(=O)NCc2ccco2)c(OC)c1	-0.8	1.6	-8.7	0.1	nt
COc1ccc(-c2oc3ncnc(NCCCN4CCOCC4)c3c2-c2ccc(OC)cc2)cc1	0.7	76.7*	8.0	-5.6	-0.3
O=C(OCn1ncc(Cl)c(Cl)c1=O)c1cccc(C(F)(F)F)c1	-11.0	98.8*	-15.8	-17.0	20.6
O=S(=O)(c1ccc(-c2csc(-c3cccnc3)n2)cc1)N1CCOCC1	-1.4	84.5*	1.2	12.3	6.3
COc1ccc(CC(=O)Nc2nnc(C(C)C)s2)cc1	46.5*	81.5*	-5.0	1.8	1.2
N#Cc1c(Cl)nc2c(c1C#N)CCCC2	3.5	-0.5	-3.1	-2.2	nt
COc1ccc(-c2cc(=O)c3cc(O)ccc3o2)cc1	3.2	75.9*	-15.7	-1.9	30.4
O=C1C(C2=NC(c3ccccn3)C3C(=O)N(c4ccccc4)C(=O)C23)=C(O)c2ccccc21 (stereo unspecified)	1.0	0.3	-24.2	0.6	nt
COc1ccc(Br)cc1C(=O)Nc1ccc(C(=O)O)cc1	0.9	-0.6	-12.0	0.0	nt

Bioassay records deposited in PubChem BioAssay by several laboratories.
